High-throughput results: PubChem, National Center for Advancing Translational Sciences (NCATS)
The list is not random: actives were taken first. Their share in the collection is about 0.86%.
AmpC no deterg – blocks E. coli AmpC beta-lactamase in detergent-free assay; P00811; AmpC nitrocefin hydrolysis, absorbance 480 nm, 0.0001% Triton; Potency, µM (titrated, usually from 57.1 µM), for inactives: at the top dose activity change, negative = inhibition, most hits filed as inhibitors; actives 0.52% (n = 330,000); AID 485341;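 note: plate controls were no compound for no effect and no enzyme for full effect; nearly all actives have a fitted effect of over 20% in size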
Target sequence (P00811 whole entry, looked up): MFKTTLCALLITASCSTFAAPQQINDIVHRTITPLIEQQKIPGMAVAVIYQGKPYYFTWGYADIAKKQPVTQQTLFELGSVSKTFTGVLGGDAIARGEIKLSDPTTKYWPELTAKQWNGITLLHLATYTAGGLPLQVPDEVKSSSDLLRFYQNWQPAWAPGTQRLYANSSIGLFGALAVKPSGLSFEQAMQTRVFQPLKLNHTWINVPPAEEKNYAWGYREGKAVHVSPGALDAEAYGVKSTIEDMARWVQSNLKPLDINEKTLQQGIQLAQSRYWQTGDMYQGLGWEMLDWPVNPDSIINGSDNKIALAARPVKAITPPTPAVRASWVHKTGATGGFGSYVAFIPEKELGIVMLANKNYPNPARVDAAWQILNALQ
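20 mM phosphate pH 7.0 + 0.01% (detergent screen) or 0.0001% Triton X-100; 5.3 nM AmpC reagent; cpd preinc 15 min RT; nitrocefin (800 uM stock) to start; A480 q20 s × 4 min; Activity was normalised to no-enzyme and no-compound control wells.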
AMA1 RON2 block – inhibitors of Plasmodium falciparum AMA1-RON2 interaction; AlphaScreen AMA1-biotinylated RON2 peptide binding; Potency, µM (highest dose often 58.2 µM), for the others: at the top dose activity change, negative = inhibition, usual class: inhibitors; actives 0.2% (n = 360,000); AID 720542;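 note: 0% = vehicle wells and -100% = peptide control; nearly all actives have a fitted effect of over 45% in size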
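AMA1 (3D7) with his tag at 25 nM final met compounds first, then biotinylated RON2 peptide at 25 nM; detection used donor plus acceptor beads, 10 µg/mL apiece, read by AlphaScreen after 30 min at room temperature.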
AmpC detergent – AmpC beta-lactamase inhibition with detergent present | Potency, µM (top dose mostly 114 µM), for the others: at the highest dose activity change, negative = inhibition, hits mostly inhibitors | AmpC hydrolysis of nitrocefin, absorbance 480 nm, 0.01% Triton | P00811 | AID 485294 | actives 0.041% (n = 370,000);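 note: 0% = no-compound wells and -100% = no-enzyme wells; nearly all actives have a fitted effect of over 25% in size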
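20 mM phosphate pH 7.0 + 0.01% (detergent screen) or 0.0001% Triton X-100; 5.3 nM AmpC reagent; cpd preinc 15 min RT; nitrocefin (800 uM stock) to start; A480 q20 s × 4 min; Activity was normalised to no-enzyme and no-compound control wells.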
NS1 inh – influenza NS1 inhibition; Potency, µM (highest dose often 46.1 µM), for the others: at the highest dose activity, positive = more growth; actives 0.4% (n = 270,000); calls by dose curve; note: actives are rising curves; nearly all actives have a fitted effect of over 50% in size
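A cell-based growth assay was used: compounds that relieve NS1-induced slow growth of budding yeast raise OD600. Assay medium was yeast nitrogen base with ammonium sulphate and -URA supplement, pH 6.0, with 2% galactose.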
* hit, by the source's call; ? = inconclusive; . = no result given. Unless noted, calls come from the whole dose curve; as a rule, active = well fitted curve in the direction sought with a large enough effect; inconclusive = small, poorly fitted or top-dose-only effect, or another doubt; inactive = no such curve, though single readings can be large; an effect the other way counts as inactive or inconclusive. Potency is the fitted concentration of half-maximal effect.

SMILES	AmpC no deterg	AMA1 RON2 block	AmpC detergent	NS1 inh
COc1ccc(-c2nc3ncccc3o2)cc1NC(=O)c1ccco1	-9%	0%	4%	-1%
CCC1CCCCN1C(=O)CSc1nnc(-c2cccc(Cl)c2)o1 (stereo not given)	5µM*	-7%	?	-34%
COCCn1c(Sc2nc(C)cs2)nc2c1c(=O)[nH]c(=O)n2C	0.16µM*	13%	-1%	3%
Cc1ccc(C(=O)c2cn(Cc3cc(C)ccc3C)c3nc(C)ccc3c2=O)cc1	.	.	14%	.
FC(F)Sc1ccc(NC(=S)NC(c2ccccc2)c2ccccc2)cc1	18µM*	93%	10%	.
COc1ccc(OC)c(NC2c3ccccc3C(=O)N2Cc2ccc3c(c2)OCO3)c1 (stereo not given)	-8%	16µM*	?	-34%
CCc1cc2c(=O)c(-c3ccc4c(c3)OCO4)coc2c(CN(C)C)c1O	25µM*	7%	3%	-1%
COc1ccc(CN2CCN(Cc3ccco3)CC2)cc1	-12%	-16%	-9%	4%
O=C1CC(N2CC=C(c3ccccc3)CC2)C(=O)N1c1ccc(F)cc1 (stereo not given)	45µM*	2%	?	-41%
CCc1ccccc1Oc1nc(NCCOC)nc2cc(-c3ccccc3)sc12	.	-3%	.	.
CNc1ccc(C=C2C=Cc3ccccc32)cc1	.	25µM*	.	.
N#Cc1c(-c2ccccc2)cc(-c2ccccc2)nc1SCC(O)CS(=O)(=O)Cc1ccc(Cl)cc1 (stereo not given)	.	.	5%	.
O=C(NC(=S)NCc1ccccc1)c1cccc([N+](=O)[O-])c1	-36%	30%	-13%	1%
CC(Oc1ccc(-c2ccccc2)c(F)c1)c1ccn(S(=O)(=O)c2ccc(F)cc2)n1 (stereo not given)	-21%	3%	-8%	-2%
Cc1cc(/C=C2\SC(=S)NC2=O)c(C)n1-c1cccc(O)c1	18µM*	61%	6%	-4%
O=C(c1ccco1)N1CCN(C2CC(=O)N(c3ccc(F)c(Cl)c3)C2=O)CC1 (stereo not given)	-1%	-3%	-10%	2%
O=C(NN1C(=O)/C(=C/C=C/c2ccco2)SC1=S)c1ccccc1O	16µM*	-30%	4%	-7%
CC(C)c1ccc(CNCCCSc2ncccn2)cc1	16%	55%	-7%	9%
CCc1nn(-c2ccccc2)c2nc(-c3ccc(O)cc3)c3cc(OC)c(OC)cc3c12	.	.	9%	.
N#CCC(=O)N/N=C/c1cc([N+](=O)[O-])ccc1N1CCCC1	-41%	18%	?	.
CC(C)C[C@H]1CNC(=S)N1C[C@H]1CCCN1C[C@H](Cc1ccc(O)cc1)N1C[C@H](Cc2ccccc2)N(CC2CCCCCC2)C1=S	.	9%	.	.
O=C(NN=C1CCCC1)c1cc(Br)ccc1O	7.9µM*	55%	?	-26%
O=C1C(=O)N(CCCn2ccnc2)C(c2cccnc2)/C1=C(/O)c1ccc(Cl)cc1 (stereo not given)	.	.	.	-2%
NS(=O)(=O)c1cccc(NC(=O)COC(=O)Cc2ccc(S(=O)(=O)N3CCCCC3)s2)c1	32µM*	0%	-5%	.
Cc1ccn2c(C(=O)CSc3ccc(Cl)cc3)c(C)nc2c1	0.32µM*	-1%	-4%	3%
SMILES	AmpC no deterg	AMA1 RON2 block	AmpC detergent	NS1 inh
Cc1ccc(-c2c(C(=O)NCCc3ccccc3)oc(=O)c3ccccc23)cc1	.	.	7%	.
COc1ccc(C)cc1NCc1cc(=O)oc2cc(-c3ccccc3)c(O)cc12	3.5µM*	10%	-5%	19%
O=C(Nc1ccc(-c2csc(Nc3ccccc3)n2)cc1)c1cccc(C(F)(F)F)c1	3.5µM*	0%	2%	16%
CCCCNC(=O)c1ccccc1Cl	-9%	0%	-25%	7%
Cc1ccc(C)n1-c1ccc(N2CCOCC2)cc1	65%	-25%	-7%	?
CC(=O)Oc1cc(C(=O)OCC(=O)NC23CC4CC(CC(C4)C2)C3)cc(OC(C)=O)c1OC(C)=O	.	20µM*	.	.
CCN1C(=O)/C(=C2/C=Cc3ccccc3N2CC)SC1=S	-6%	10µM*	3%	.
